From PubChem BioAssay
The list is not random: actives were taken first. Their share in the collection is about 0.93%.
TAR Tat displ – HIV-1 TAR-Tat binding disruption; HIV-1 TAR RNA, Tat peptide displacement FRET; active compounds read high; hit rate 0.6% among 100,000; z-score (no concentration beside the values); active = z-score of 3 or more in at least 2 runs
CDC25B-CDK2 inh – human CDC25B-CDK2/CyclinA binding inhibition | HTRF CDC25B-CDK2/CyclinA binding, anti-His/anti-Flag; active compounds read high | z-score (concentration not given with the values) | hit rate 0.72% among 94,000 | AID 1259370 | P30305+P24941; in the data active = z-score above about 3.2
The depositor's hits bear a star; . = not tested or not shown; ! = repeats disagree.

SMILES	TAR Tat displ	CDC25B-CDK2 inh
COc1cc(-c2nnc(NC(=O)c3ccc(S(=O)(=O)N4CCCC4)cc3)o2)cc(OC)c1OC	.	0.14
COC(=O)C[C@@H]1C2(C)C(=O)[C@@H](CC3=C4CC(O)O[C@@H](c5ccoc5)[C@]4(C)CCC32)[C@@H](O)C1(C)C (stereo partly specified)	1.9	.
CC(=O)Nc1c2n(c3ccc(F)cc13)CC(C)(C(=O)NC1CCCCC1)N(C(C)C)C2=O (stereo unspecified)	18*	.
Cc1nc(-c2ccccc2)sc1C(=O)Nc1sc(C)c(C)c1C#N	-4.2	-1.2
Cc1cc(Nc2ccc(Oc3ccccc3)cc2)nc(-n2cc([N+](=O)[O-])cn2)n1	1	.
COc1nc2ccc(C)cc2cc1-c1noc(-c2cccnc2)n1	3.6*	-13
Cc1c(C(=O)O)sc2ncnc(NC3CCCC3)c12	0.65	.
Oc1ccc2ccccc2c1C1Nc2cccc3cccc(c23)N1	15*	-1
Cc1cn2c(=O)cc(COC(=O)C3CCCCC3)nc2s1	0.84	.
CCOc1ccc(N2CSC3=C(C#N)C(c4ccc(C)o4)CC(=O)N3C2)cc1 (stereo unspecified)	0.86	3.4*
COc1cc(CNC(=O)c2sc3nc(-c4ccncc4)ccc3c2N)cc(OC)c1	1.2	-1.5
Cn1cnc2cc(Nc3nnc(-c4ccc(Cl)cc4)c4ccccc34)ccc21	.	-0.73
Cc1ccc(-c2csc(Nc3ccc(S(N)(=O)=O)cc3)n2)cc1	2	-0.94
Cn1c(=O)c2c(-c3ccccc3Br)n(-c3ccc4[nH]c(=O)[nH]c4c3)cc2n(C)c1=O	2.3	6.2*
CCCCOc1ccc(S(=O)(=O)n2nc(C)c(S(=O)(=O)N(C)c3ccccc3)c2C)cc1	0.93	.
CCCn1c2ccccc2c2nnc(SC(CC)C(=O)Nc3cc(C)on3)nc21 (stereo unspecified)	-0.8	17*
O=C(c1ccco1)N1CCN(C(=O)c2cc(S(=O)(=O)N3CCSCC3)ccc2Cl)CC1	2	.
CCc1ccc(C2Nc3ccc(C(=O)O)cc3C3C=CCC32)cc1 (stereo unspecified)	.	0.26
CCCNC(=O)c1cc([N+](=O)[O-])cc2c1-c1ccc([N+](=O)[O-])cc1C2=O	.	16*
O=[N+]([O-])c1ccc(/C=C/C2Oc3ccccc3C3CC(c4cccs4)=NN23)o1 (stereo unspecified)	13*	1.5
Cc1ccc(C2CC(=O)N3CN(C)CSC3=C2C#N)cc1 (stereo unspecified)	0.37	0.82
Cc1cc2c3c(c1)C1C=CCC1C(C(=O)O)N3CC1CC=CC21 (stereo unspecified)	.	-1.2
O=C1C=C(NCc2ccco2)CC(c2ccccc2)C1 (stereo unspecified)	0.24	-1.2
O=C(CCC(=O)N1CCOc2ccccc21)N1CCC2(CC1)OCCO2	.	-0.45
CCOC(=O)C1CCN(c2cc(=O)n(C)c(=O)[nH]2)CC1	-0.66	-1.5
SMILES	TAR Tat displ	CDC25B-CDK2 inh
Cc1ncc(CO)c2c1Oc1nc(-c3ccc(F)cc3)[nH]c(=O)c1C2	0.72	-1.7
CCCCN(CC)C(=O)c1cc2c(s1)-c1ccc(Cl)cc1S(=O)(=O)C2	3.1	-1.2
O=C(NCCc1ccco1)c1cc2c(Cl)ccc3c2n1CCO3	-0.08	.
O=C1c2cc([N+](=O)[O-])ccc2-c2ccc([N+](=O)[O-])cc21	.	0.65
Cn1c(N)c(C(C[N+](=O)[O-])c2ccco2)c(=O)n(C)c1=O (stereo unspecified)	.	-2
COc1cc(/C=c2\sc3nc4ccccc4n3c2=O)ccc1OCCOc1ccccc1	.	-3.3
COc1nc(OC)nc(N2CCN(c3ccccc3F)CC2)n1	0.92	-1.6
N#Cc1nc(-c2ccc(COc3ccc(Cl)cc3)o2)oc1NCc1ccccc1	-0.27	-0.83
COC(=O)c1ccc2c(c1)C1C=CCC1C(c1cccc3ccccc13)N2 (stereo unspecified)	-14	-0.77
Cc1cc(=O)c2c(O)c(O)ccc2o1	.	-2.2
Nc1cccc(N2CCn3c(nc4cc(Cl)ccc43)C2)c1	-5.1	-0.91
COc1ccc(S(=O)(=O)c2cnc3cc(OC)c(OC)cc3c2N2CCCCC2)cc1	1.6	-2
O=C1Nc2ccccc2C1Cc1cccc(Cl)c1 (stereo unspecified)	1.3	0.55
Fc1cccc(Nc2ncnc3onc(-c4ccc(Cl)cc4)c23)c1	18*	.
O=C(CCCc1nc(-c2ccco2)no1)Nc1ccncc1	4.2*	-2.1
CC1Cc2cc(S(=O)(=O)CCC(=O)NC3CC3)ccc2N1C(=O)C1CC1 (stereo unspecified)	1.3	.
COC(=O)c1sccc1NC(=O)Cc1cccs1	.	-1.3
CCNc1cc(N(C)CCO)c2noc3c2c1C(=O)c1ccccc1-3	-0.08	-0.52
Cc1c(C(=O)O)sc2ncnc(NCc3cccs3)c12	9.8*	.
COc1ccc(C2C(C(=O)OC3CCCCC3)=C(C)NC3=C2C(=O)CCC3)cc1Br (stereo unspecified)	1.2	-1.5
Cc1c2cnn(CC(=O)O)c(=O)c2c(C)n1Cc1ccccc1F	3.5	-1
CCOc1cc(C2CC(=O)N3CN(c4ccc(C)cc4)CSC3=C2C#N)ccc1O (stereo unspecified)	3	3.2*
Cc1ccc(S(=O)(=O)c2c(N)n(CCO)c3nc4ccccc4nc23)cc1	.	18*
Nc1c(C(=O)NCc2ccco2)sc2nc(-c3ccncc3)ccc12	-3.5	12*
N#CC1=C2SCN(c3ccc(F)cc3)CN2C(=O)CC1c1cccs1 (stereo unspecified)	0.54	6*
SMILES	TAR Tat displ	CDC25B-CDK2 inh
Oc1cc(O)c2c(c1)O[C@H](c1cc(O)c(O)c(O)c1)[C@H](O)C2	30*	.
CC(=O)Nc1ccc(S(=O)(=O)Nc2cccc(C(=O)Nc3ccccc3C(=O)O)c2)cc1	.	-2.6
O=C(CSc1nc2ncccc2[nH]1)N1CCCC1	0.18	.
Cc1cc2n(n1)CCCN2C(=O)CCC(=O)NCCCOC(C)C	4.3*	.
COc1ccc(N2CSC3=C(C#N)C(c4cccc(OC)c4)CC(=O)N3C2)cc1 (stereo unspecified)	0.29	6.1*
Cc1c(Cl)cccc1NC(=O)CSc1nc2ccc(N3C(=O)c4ccc([N+](=O)[O-])cc4C3=O)cc2s1	.	2.2
COc1ccc2ccccc2c1C1CC(=O)N2CN(c3ccccc3)CSC2=C1C#N (stereo unspecified)	-1.1	4.8*
Cc1cc(-n2nnc3ccccc32)nc(C)n1	14*	-1.2
CC(=O)N1N=C(c2ccc(C(C)C)cc2)OC1COc1ccc(Cl)cc1 (stereo unspecified)	1.4	.
OCC1O[C@H](O)C(Cl)C(O)C1O (stereo partly specified)	.	-2.6
CCN(CC)CCNc1cc(N2CCOCC2)c2noc3c2c1C(=O)c1ccccc1-3	6.5*	-4.9
Cc1c(C(=O)NCC2CCCO2)oc2ccc3c(c12)C(=O)CC1(CCCCC1)O3 (stereo unspecified)	2.6	0.23
CCOC(=O)CSc1nnc(NCC(=O)OC)c(=O)[nH]1	.	4.2*
CCCCN(C)c1nc(C(=O)OCC)nc2onc(C)c12	0.78	.
CC1CCCN(CCNc2cc(N(C)C)c3noc4c3c2C(=O)c2ccccc2-4)C1 (stereo unspecified)	9.3*	-2.1
Cc1nn(-c2nc3ccccc3[nH]2)c2c1C(c1ccc(C(=O)O)cc1)CC(=O)N2 (stereo unspecified)	25*	.
COCCNc1ncnc2sc(C(=O)O)c(C)c12	2.5	.
CC1CCN(S(=O)(=O)N2CCCC(C(=O)NC(C)C)C2)CC1 (stereo unspecified)	0.24	.
